# According to PubChem BioAssay (NCI):
# Compounds without any hit were thinned out: in the full panel of roughly 83,000, 20% have a hit.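 Results are percent growth after 48 hours of single-concentration exposure. 100 means growth as in untreated cells, lower positive values show inhibition; negative values down to -100 show cell death.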 A number with no mark means an inactive call. Active and inactive are the calls of the source. The calls were made as follows: active = growth percent below 10; inactive = the rest.
# Experiments:
# Experiment in all cases: NCI-60 one-dose screen, 48 h (100 = growth as untreated, 0 = no growth, -100 = all killed)
# EKVX NSCLC = details: 10 µM unless noted
# SN12C renal = details: 10 µM unless noted
# UO-31 renal = details: 10 µM unless noted
# TK-10 renal = details: 10 µM unless noted
# ACHN renal = details: 10 µM unless noted
# CAKI-1 renal = details: 10 µM
# A498 renal = details: 10 µM unless noted
# CCRF-CEM leukemia = details: 10 µM unless noted
# RPMI-8226 leukemia = details: 10 µM unless noted
# OVCAR-8 ovarian = details: 10 µM unless noted
# OVCAR-5 ovarian = details: 10 µM unless noted
# OVCAR-4 ovarian = details: 10 µM unless noted
# SK-OV-3 ovarian = details: 10 µM unless noted
# IGROV1 ovarian = details: 10 µM unless noted
# HS 578T breast = details: 10 µM unless noted
# NCI/ADR-RES ovarian = details: 10 µM unless noted
# SR leukemia = details: 10 µM unless noted
# MOLT-4 leukemia = details: 10 µM unless noted
Structure (SMILES),growth (EKVX NSCLC),growth (SN12C renal),growth (UO-31 renal),growth (TK-10 renal),growth (ACHN renal),growth (CAKI-1 renal),growth (A498 renal),growth (CCRF-CEM leukemia),growth (RPMI-8226 leukemia),growth (OVCAR-8 ovarian),growth (OVCAR-5 ovarian),growth (OVCAR-4 ovarian),growth (SK-OV-3 ovarian),growth (IGROV1 ovarian),growth (HS 578T breast),growth (NCI/ADR-RES ovarian),growth (SR leukemia),growth (MOLT-4 leukemia) [%]
O=C1c2c(c3c4ccc(Br)cc4oc3c3[nH]c4ccccc4c23)C(=O)N1CCO,53.7%,34%,25.6%,107%,12%,23.6%,52.4%,21.7%,43.3%,50.4%,69.9%,89.7%,37.4%,43.4%,88.5%,44.7%,,
CS(=O)c1nccc(-c2c(-c3ccc(F)c(OCc4ccc(F)cc4)c3)nc3sccn23)n1 (configuration not stated),75.2%,93.6%,89.3%,108%,77.2%,70.8%,88.2%,45.8%,20.2%,89.1%,100%,101%,115%,17.7%,98.4%,107%,-22.2% (active),
C=CCn1c(SCC(=O)Nc2cccc(C(=O)/C=C/c3ccccc3Cl)c2)nc2ccccc2c1=O,94.7%,91.5%,73%,110%,96.3%,79.2%,82.8%,93.8%,,92%,95.1%,87.7%,119%,92%,89.6%,90.4%,14%,
COc1cnc2c(c1)C(=O)c1c-2n(CCCn2ccnc2)c(=O)c2cc(OC)c(OC)cc12,-9.94% (active),3.73% (active),-91.4% (active),-91.4% (active),-36.1% (active),9.33% (active),17.8%,-2.01% (active),-26.7% (active),-93.9% (active),-40.7% (active),-18.3% (active),-31.8% (active),-20.6% (active),57.1%,1.35% (active),,
C=CCn1c(SCC(=O)Nc2cccc(C(=O)/C=C/c3ccc(C)cc3)c2)nc2ccccc2c1=O,91.5%,91.5%,63.9%,105%,89.5%,80%,85.9%,98.4%,27.1%,82.1%,101%,84.9%,113%,95.8%,101%,84.5%,,
COc1ccc2c(C3=C(c4c[nH]c5ccccc45)C(=O)N(O)C3=O)coc2c1,77%,101%,58.2%,144%,94.2%,90.2%,85%,26.9%,72.1%,77.5%,105%,114%,86.5%,77.1%,96.4%,99.5%,,
COc1ccc([C@H]2[C@H](O)C(=O)N2c2cc(OC)c(OC)c(OC)c2)cc1O,51.2%,24.6%,32.6%,81.1%,28.1%,28.9%,-16% (active),16.1%,16.5%,-11.5% (active),30.1%,70.3%,21.4%,26.7%,5.02% (active),18.6%,,
CS(=O)(=O)c1nccc(-c2c(-c3ccc(F)c(OCCc4ccc(F)cc4)c3)nc3sccn23)n1,-66.3% (active),62.4%,-51.8% (active),84.8%,45.2%,44.7%,29.1%,56.4%,-43.2% (active),69.8%,,51.2%,,-64.9% (active),35.5%,81.3%,0.201% (active),14.4
COc1cc2c3c(n(CCCN4CCCCC4)c(=O)c2cc1OC)-c1cc2c(cc1C3=O)OCO2,-56.2% (active),-72.1% (active),-89.3% (active),-87.2% (active),-96.7% (active),-82.9% (active),70.9%,-11.6% (active),-47.3% (active),-63.6% (active),-96.1% (active),-74.1% (active),46%,-68.7% (active),-51.2% (active),-62% (active),,
COc1cc2c3c(n(CCCNCC4CC4)c(=O)c2cc1OC)-c1cc2c(cc1C3=O)OCO2,66%,44.6%,49.8%,72.5%,-73.1% (active),-72.5% (active),68.6%,-9.44% (active),-42.8% (active),-60.5% (active),-66.8% (active),1.27% (active),8.75% (active),56%,95.3%,-13.6% (active),,
CS(=O)c1nccc(-c2c(-c3ccc(F)c(OCCc4ccccc4)c3)nc3sccn23)n1 (configuration not stated),99.9%,93.7%,52.7%,105%,72.8%,84.8%,92.6%,49.8%,55.8%,93%,111%,102%,102%,17.7%,99.8%,108%,,
CNC(=O)c1cc(Oc2ccc3nc(NC(=O)c4cc(C)cc(C)c4)sc3c2)ccn1,82%,90.3%,78.8%,78.5%,93.4%,79%,59.7%,57.3%,51.9%,91.1%,104%,77%,,88.7%,85.8%,76%,30.9%,58.3
COc1ccc([C@@H]2[C@@H](O)C(=O)N2c2cc(OC)c(OC)c(OC)c2)cc1,51.2%,24.6%,29.9%,74.5%,26.8%,25.6%,-20.8% (active),24%,20.3%,2.57% (active),24.8%,59.3%,37.2%,27.9%,10.6%,13.9%,,
C=CCn1c(SCC(=O)Nc2cccc(C(=O)/C=C/c3cc(OC)c(OC)c(OC)c3)c2)nc2ccccc2c1=O,78.2%,41%,49%,112%,45.7%,44.2%,75.6%,9.12% (active),-9.52% (active),-14.7% (active),17.4%,66.5%,132%,49.3%,82%,27.1%,,
COCCOc1ccc(-c2csc(NC(C)=O)n2)cc1NS(=O)(=O)c1cccc2c(N(C)C)cccc12,85.2%,79.8%,64.2%,-21.2% (active),72%,71.3%,74.8%,105%,69.6%,97.6%,105%,86.8%,119%,77.1%,88%,84.4%,,
CS(=O)(=O)c1nccc(-c2c(-c3ccc(F)c(OCc4ccccc4)c3)nc3sccn23)n1,87.6%,97.5%,86%,101%,93.4%,93.6%,80.3%,54.7%,,99.6%,100%,104%,117%,101%,91.3%,99.9%,16.6%,74
O=C(/C=C/Nc1ccc(S(=O)(=O)O)cc1)c1ccc(F)cc1,107%,105%,91.8%,97.2%,101%,90.4%,93%,98.5%,95.9%,99.5%,,105%,117%,109%,97.3%,97.3%,90.8%,102
C=CCn1c(SCC(=O)Nc2cccc(C(=O)/C=C/c3cccc([N+](=O)[O-])c3)c2)nc2ccccc2c1=O,96%,98.3%,79%,98.4%,96.5%,81.2%,81.1%,94.5%,17%,94.2%,92.5%,92%,116%,96.8%,91.9%,95.7%,,
